Assay [1] can be described thus: compound effects on lung adenocarcinoma cell viability – A549, calcein-AM fluorescence, 48 h, basal, profiling panel (AID 1162). Further: test concentration not given here. The following applies: higher = more signal.
A short description of assay [2]: compound effects on differentiated 3T3-L1 adipocyte viability – cell-based, 3T3-L1 adipocytes, calcein-AM fluorescence, 48 h, basal, profiling panel (AID 1163). Further: test concentration not given here. The following applies: 3T3-L1 adipocytes viability, higher = more signal.
Assay [3] in a line: compound effects on hepatocellular carcinoma cell viability – HepG2, calcein-AM fluorescence, 48 h, basal, profiling panel (AID 1164). Further: test concentration not given here. As to conditions: higher = more signal.
Assay [4] is described as follows: compound effects on multiple myeloma cell viability – MM1S, calcein-AM fluorescence, 48 h, basal, profiling panel (AID 1165). Further: test concentration not given here. As to conditions: higher = more signal.
A short description of assay [5]: calcein-AM signal in unstimulated myeloma cells – cell-based, calcein-AM fluorescence, 48 h, PK04 Diversity Set, profiling panel (AID 1166).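 Further: cells grown under basal conditions without added stimulus; test concentration not given here.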 The following applies: RPMI8226 myeloma viability, higher = more signal.
Assay [6] can be described thus: JC-1 mitochondrial signal, unstimulated HepG2 cells – cell-based, JC-1 fluorescence, 24 h, 100 nL compound, profiling panel (AID 1167). Further: test concentration not given here. The following applies: HepG2 mitochondrial potential, higher = more signal.
Assay [7] in a line: JC-1 mitochondrial signal, unstimulated adipocytes – cell-based, JC-1 fluorescence, 3T3-L1 adipocytes, 24 h, 100 nL compound, profiling panel (AID 1168). Further: test concentration not given here. The following applies: JC-1 mitochondrial fluorescence, higher = more signal, called active from +8 up or from −8 down.
Assay [8] is described as follows: JC-1 mitochondrial signal, unstimulated myeloma cells – cell-based, JC-1 fluorescence, RPMI8226, 24 h, 100 nL compound, profiling panel (AID 1169). Further: test concentration not given here. The following applies: JC-1 mitochondrial potential fluorescence, higher = more signal.
The nature of assay [9]: JC-1 mitochondrial signal, unstimulated MM1S myeloma – cell-based, JC-1 fluorescence, 24 h, 100 nL compound, profiling panel (AID 1170). Further: test concentration not given here. As to conditions: MM1S mitochondrial potential, higher = more signal.
Assay [10] can be described thus: resazurin metabolic signal in A549 cells – cell-based, resazurin fluorescence, 24 h, PK04 Diversity Set, profiling panel (AID 1171). Further: test concentration not given here. As to conditions: A549 viability, higher = more signal, called active from +8 up or from −8 down.
The nature of assay [11]: resazurin metabolic signal in HepG2 cells – cell-based, resazurin fluorescence, 24 h, PK04 Diversity Set, profiling panel (AID 1172). Further: test concentration not given here. As to conditions: HepG2 viability, higher = more signal. (In general: Resazurin is reduced to fluorescent resorufin, in cell work by metabolically active cells.)
A short description of assay [12]: budding yeast growth changes without added modifier – OD600, strain BY4716, 24 h, basal condition, primary screen (AID 1173). The following applies: S. cerevisiae BY4716 growth, OD600, 24 h; higher = more signal, called active from +8 up or from −8 down.
A short description of assay [13]: viability profiling in MM1S myeloma cells – cell-based, resazurin fluorescence, basal, 24 h, PK04 Diversity Set, profiling panel (AID 1174). Further: test concentration not given here. The following applies: higher = more signal, called active from +8 up or from −8 down.
In assay [14] the target is Dihydroorotate dehydrogenase (quinone), mitochondrial (Plasmodium falciparum (isolate 3D7)) (UniProt Q08210). Nature of the assay: inhibition of P. falciparum DHODH – biochemical, C-terminal His tag, absorbance 600 nm, primary screen (AID 1175).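 Further: recombinant parasite enzyme with a five histidine tag at its C terminus; test concentration not given here.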 The following applies: PfDHODH enzyme, DCIP absorbance 600 nm; higher = more signal, called active from +8 up or from −8 down.
Assay [15] is described as follows: inhibition of PAO1 biofilm formation – strain PAO1, LB-PBS medium, absorbance 600 nm, primary screen (AID 1176). Further: test concentration not given here. The following applies: P. aeruginosa PAO1 growth/biofilm, A600, 12 h; higher = more signal.
Assay [16] is described as follows: growth modulation of vineyard yeast isolate – strain RM11-1a, OD600, basal, 24 h, primary screen (AID 1177).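 Further: cultures grown under basal conditions with no added stressor; test concentration not given here.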 The following applies: S. cerevisiae RM11-1a growth, OD600, 24 h; higher = more signal, called active from +8 up or from −8 down.
Assay [17] can be described thus: growth of efflux-deficient E. coli DRC39 – strain DRC39, OD650, 24 h, E. coli filamentation inducers, primary screen (AID 1178).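 Further: growth measured as culture turbidity by optical density at 650 nm; test concentration not given here.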 As to conditions: E. coli DRC39 acrAB, higher = more signal, called active from +8 up or from −8 down.
Assay [18] in a line: growth of efflux-deficient E. coli DRC39 – strain DRC39, OD650, 48 h, E. coli filamentation inducers, primary screen (AID 1179).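 Further: screen aims at cell division blockers that make cells filament.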 The following applies: E. coli DRC39 delta-acrAB growth, higher = more signal, called active from +8 up or from −8 down.
A short description of assay [19]: viability profiling in RPMI8226 myeloma cells – cell-based, resazurin fluorescence, basal, 24 h, PK04 Diversity Set, profiling panel (AID 1180).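 Further: RPMI8826 multiple myeloma cell line at 5000 cells per well; test concentration not given here.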 The following applies: higher = more signal.
Assay [20] addresses E3 ubiquitin-protein ligase XIAP (Homo sapiens) (UniProt P98170). Nature of the assay: small molecules binding XIAP protein – biophysical, small-molecule microarray, fluorescence 635 nm, primary screen (AID 1181).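 Further: score merges 667 nm emission and signal to noise over triplicate slides.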 The following applies: higher = more signal.

The structures appear in SMILES notation. Active and inactive are the calls of the source. Unless noted, how the calls were made is not given here.

Z-score and composite z-score data for 6 compounds are collected here from PubChem BioAssay.

Chain of E3 ubiquitin-protein ligase XIAP (Homo sapiens) (P98170 whole entry, looked up): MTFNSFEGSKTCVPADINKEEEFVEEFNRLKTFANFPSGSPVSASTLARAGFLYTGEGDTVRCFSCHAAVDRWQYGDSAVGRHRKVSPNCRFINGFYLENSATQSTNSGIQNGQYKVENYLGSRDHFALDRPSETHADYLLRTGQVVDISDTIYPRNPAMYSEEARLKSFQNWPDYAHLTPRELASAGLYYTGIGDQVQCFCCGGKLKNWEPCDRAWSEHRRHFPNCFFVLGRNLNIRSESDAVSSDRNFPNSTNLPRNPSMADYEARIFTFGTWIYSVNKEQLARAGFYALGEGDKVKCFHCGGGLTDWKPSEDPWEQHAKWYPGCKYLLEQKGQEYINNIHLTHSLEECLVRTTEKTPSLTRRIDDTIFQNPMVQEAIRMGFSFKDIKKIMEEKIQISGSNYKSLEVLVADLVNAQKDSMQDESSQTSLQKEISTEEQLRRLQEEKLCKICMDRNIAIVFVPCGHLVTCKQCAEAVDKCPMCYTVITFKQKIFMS
Chain of Dihydroorotate dehydrogenase (quinone), mitochondrial (Plasmodium falciparum (isolate 3D7)) (Q08210 whole entry, looked up): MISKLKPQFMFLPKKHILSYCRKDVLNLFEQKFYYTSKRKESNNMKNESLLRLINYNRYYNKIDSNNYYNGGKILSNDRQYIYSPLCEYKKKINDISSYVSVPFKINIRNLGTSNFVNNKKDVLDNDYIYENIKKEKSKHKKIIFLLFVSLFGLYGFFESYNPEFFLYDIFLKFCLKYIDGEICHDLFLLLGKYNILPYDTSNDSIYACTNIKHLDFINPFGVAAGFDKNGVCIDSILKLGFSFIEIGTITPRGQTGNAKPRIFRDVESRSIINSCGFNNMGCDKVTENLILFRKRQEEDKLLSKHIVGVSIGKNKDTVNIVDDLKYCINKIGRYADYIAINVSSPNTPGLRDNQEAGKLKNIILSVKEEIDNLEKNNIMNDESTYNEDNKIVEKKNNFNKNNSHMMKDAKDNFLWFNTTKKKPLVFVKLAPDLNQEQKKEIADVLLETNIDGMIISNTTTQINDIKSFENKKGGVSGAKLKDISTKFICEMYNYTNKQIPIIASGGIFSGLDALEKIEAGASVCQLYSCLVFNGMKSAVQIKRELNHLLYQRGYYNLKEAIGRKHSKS

Consider `COC(=O)C(C(=O)OC)C1CCCC(=O)C1` (stereo not given), for which the z-score was 0.219 in [1]; 0.585 in assay [2]; -0.526 in assay [3]; -0.68 in assay [4]; -1.34 in [5]; -0.108 in assay [6]. In addition, the z-score in assay [7] is -0.078 (inactive); in [8] it was 0.753; in [9] it was 1.15; in assay [10], -1.14 (inactive); in assay [11], -0.598; in assay [12], -0.272 (inactive). Further, the z-score is -1.14 (inactive) in assay [13]; -0.482 (inactive) in assay [15]; 0.386 (inactive) in assay [16]; -1.37 (inactive) in assay [17]; -0.561 (inactive) in assay [18]; -0.53 in [19]. Besides, the composite z-score in [14] is 0.437 (inactive); in assay [20] it was -0.34.

Consider `O=C1[C@H]2[C@H]3[C@H](O)[C@H](O)CC(=NO[C@@H]4O[C@H](CO)[C@@H](O)[C@H](O)[C@H]4O)[C@@H]3CC[C@H]2C(=O)N1C1CCCCC1`, for which the z-score was 0.646 in [1]; -0.235 in assay [2]; 0.521 in assay [3]; 0.547 in [4]; 0.776 in assay [5]; 1.09 in [6]. Moreover, the z-score in assay [7] is -0.229 (inactive); in assay [8] it was 0.169; in assay [9], -1.25; in [10] it was -0.934 (inactive); in [11], -0.841; in assay [12], 0.431 (inactive). The z-score is -2.35 (inactive) in [13]; 0.553 (inactive) in assay [15]; 0.237 (inactive) in [16]; -0.0163 (inactive) in assay [17]; 0.27 (inactive) in assay [18]; -0.917 in assay [19]. Besides, the composite z-score in [14] is -0.201 (inactive); in [20], -0.132.

With `CC(C)=NOC[C@@H](O)[C@H]1O[C@@H]2OC(C)(C)O[C@@H]2[C@H]1O`, the z-score is 0.112 in assay [1]; -1.53 in assay [2]; 0.139 in [3]; -0.112 in assay [4]; -0.0588 in assay [5]; -0.00334 in [6]. Also, the z-score is -1.09 (inactive) in assay [7]; -1.01 in assay [8]; 0.661 in assay [9]; -0.871 (inactive) in [10]; -0.831 in assay [11]; -0.0545 (inactive) in assay [12]. Moreover, the z-score was -0.369 (inactive) in assay [13]; -0.443 (inactive) in [15]; 0.0762 (inactive) in [16]; 0.757 (inactive) in [17]; 0.704 (inactive) in [18]; -0.686 in assay [19]. Besides, the composite z-score is 0.759 (inactive) in assay [14] and -0.389 in assay [20].

In the case of `C#CCCCON=C1[C@H]2CCn3c(=O)n([C@@H](CC)c4ccccc4)c(=O)n3[C@H]2[C@H](O)[C@@H]2O[C@H]12`, the z-score in [1] was 0.0523; in [2], 0.44; in assay [3] it was -0.129; in assay [4], -1.77; in assay [5], -0.0952; in assay [6], -0.696. Moreover, the z-score in assay [7] is 0.123 (inactive); in assay [8], -0.547; in [9], -0.662; in [10], 0.43 (inactive); in assay [11], -0.14; in [12] it was -0.971 (inactive). Moreover, the z-score is -0.813 (inactive) in [13]; -0.531 (inactive) in assay [15]; -0.771 (inactive) in [16]; -0.529 (inactive) in assay [17]; -0.567 (inactive) in [18]; -0.751 in assay [19]. Moreover, the composite z-score in assay [14] is 0.147 (inactive); in assay [20], -0.181.

Consider `C=CC[C@@H]1C=CC(ON=C(C)C)[C@@H](CO)O1` (stereo not given in full), for which the z-score in assay [1] was 1.08; in assay [2] it was -0.521; in assay [3] it was 0.389; in [4] it was 0.255; in assay [5] it was -0.153; in [6], -0.459. The z-score in assay [7] was -0.346 (inactive); in assay [8], 0.00663; in assay [9], -0.644; in [10], -0.816 (inactive); in assay [11], -0.689; in [12], 0.381 (inactive). The z-score in [13] was -0.389 (inactive); in assay [15], -0.254 (inactive); in assay [16], 1.1 (inactive); in assay [17], 0.832 (inactive); in assay [18], -1.16 (inactive); in assay [19] it was 0.283. Further, the composite z-score in assay [14] was 0.532 (inactive); in [20], -0.267.

On to `COC(=O)[C@H](C)NC(=O)CCC1CC(OC(=O)NCCc2ccc(F)cc2)CC2(CCCC(COC(=O)NCc3ccccc3)O2)O1` (stereo not given in full), for which the z-score is -0.101 in assay [1]; -0.0012 in assay [2]; 0.601 in assay [3]; 0.756 in assay [4]; -0.484 in assay [5]; 0.995 in [6]. Besides, the z-score in [7] was 0.553 (inactive); in assay [8] it was 0.265; in assay [9] it was -0.579; in assay [10], 0.896 (inactive); in [11], 0.445; in assay [12], 1.45 (inactive). Further, the z-score in assay [13] was 1.05 (inactive); in assay [15], 0.119 (inactive); in [16], 1.02 (inactive); in [17], 0.0734 (inactive); in [18] it was -0.445 (inactive); in assay [19], 1.07. Besides, the composite z-score in [14] is 0.152 (inactive); in assay [20], -0.0601.
